Assay results published in PubChem BioAssay (Tox21).
Inconclusive results are not listed. Active and inactive are the calls of the source. The call rests on the fitted dose curve; in most records, active means well fitted curve in the direction sought with a large enough effect in the repeat runs; inconclusive means weak or mixed curves; inactive means no such curve, though single readings can be large; an effect the other way counts as inactive or inconclusive.

What was measured:
[1] = A CellTox Green Cytotoxicity Assay to monitor cytotoxicity in HEK293 cells - 40 hour (AID 1224871); further: nearly all actives have a fitted effect of over 45% in size; further: potency means the concentration at half of the fitted maximal effect
Summary of the method: (§1)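 Nonlytic real-time cytotoxicity: HEK293 + CellTox Green reagent plated, 5 h preincubation, pintool compound addition (23 nL in DMSO), 37 C for 40 h, fluorescence measured at successive time points.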

[2] = qHTS RealTime-Glo MT Cell Viability Assay in HEK293 cells - 16 hour (AID 1224872); further: nearly all actives have a fitted effect of over 50% in size; further: potency means the concentration at half of the fitted maximal effect
Summary of the method: (§2)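 Tox21 10K qHTS, HEK293, 600 cells/well, RealTime-Glo reagent co-dispensed with cells; 5 h preincubation, compound by pintool, 37 C, luminescence at 0–40 h.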

[3] = qHTS RealTime-Glo MT Cell Viability Assay in HepG2 cells - 8 hour (AID 1224873); further: nearly all actives have a fitted effect of over 55% in size
Summary of the method: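 Real-time viability: cells seeded at 600 per well together with NanoLuc and cell-permeant prosubstrate, compounds added after 5 h incubation. Luminescence tracked at 0, 8, 16, 24, 32 and 40 h of exposure.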

[4] = qHTS RealTime-Glo MT Cell Viability Assay in HEK293 cells - 40 hour (AID 1224874); settings: RealTime-Glo luminescence; max response: active compounds read low; further: nearly all actives have a fitted effect of over 50% in size; further: potency means the concentration at half of the fitted maximal effect
Summary of the method: (§3)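 Cells were seeded together with NanoLuc luciferase and a prosubstrate that viable cells reduce to a luciferase substrate. After a 5 h incubation at 37 C/5% CO2, compounds were added and luminescence was measured repeatedly during 40 h of treatment.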

[5] = A CellTox Green Cytotoxicity Assay to monitor cytotoxicity in HEK293 cells - 24 hour (AID 1224875); further: nearly all actives have a fitted effect of over 45% in size; further: potency means the concentration at half of the fitted maximal effect
Summary of the method: as §1

[6] = A CellTox Green Cytotoxicity Assay to monitor cytotoxicity in HepG2 cells - 16 hour (AID 1224876); further: nearly all actives have a fitted effect of over 45% in size; further: potency means the concentration at half of the fitted maximal effect
Summary of the method: (§4)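 Read-out is fluorescence of a cyanine dye excluded from live cells that stains DNA of dead HepG2 cells, with signal proportional to cytotoxicity. Plates were read at 0, 8, 16, 24, 32 and 40 h after compound addition.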

[7] = qHTS RealTime-Glo MT Cell Viability Assay in HepG2 cells - 32 hour (AID 1224877); further: nearly all actives have a fitted effect of over 55% in size
Summary of the method: (§5)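 Cells + NanoLuc/prosubstrate dispensed (600 cells/well) → 5 h at 37 C/5% CO2 → compounds in DMSO transferred → 40 h incubation at 37 C, luminescence read at 0, 8, 16, 24, 32, 40 h.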

[8] = A CellTox Green Cytotoxicity Assay to monitor cytotoxicity in HepG2 cells - 24 hour (AID 1224878); further: nearly all actives have a fitted effect of over 45% in size; further: potency means the concentration at half of the fitted maximal effect
Summary of the method: as §4

[9] = A CellTox Green Cytotoxicity Assay to monitor cytotoxicity in HepG2 cells - 40 hour (AID 1224879); further: nearly all actives have a fitted effect of over 40% in size; further: potency means the concentration at half of the fitted maximal effect
Summary of the method: as §4

[10] = qHTS RealTime-Glo MT Cell Viability Assay in HEK293 cells - 0 hour (AID 1224880)
Summary of the method: as §3

[11] = A CellTox Green Cytotoxicity Assay to monitor cytotoxicity in HEK293 cells - 32 hour (AID 1224881); further: nearly all actives have a fitted effect of over 40% in size; further: potency means the concentration at half of the fitted maximal effect
Summary of the method: as §1

[12] = A CellTox Green Cytotoxicity Assay to monitor cytotoxicity in HepG2 cells - 0 hour (AID 1224882); further: nearly all actives have a fitted effect of over 35% in size; further: potency means the concentration at half of the fitted maximal effect
Summary of the method: as §4

[13] = A CellTox Green Cytotoxicity Assay to monitor cytotoxicity in HepG2 cells - 32 hour (AID 1224883); further: nearly all actives have a fitted effect of over 50% in size; further: potency means the concentration at half of the fitted maximal effect
Summary of the method: as §4

[14] = A CellTox Green Cytotoxicity Assay to monitor cytotoxicity in HEK293 cells - 8 hour (AID 1224884); further: nearly all actives have a fitted effect of over 35% in size; further: potency means the concentration at half of the fitted maximal effect
Summary of the method: as §1

[15] = qHTS RealTime-Glo MT Cell Viability Assay in HepG2 cells - 16 hour (AID 1224885); further: nearly all actives have a fitted effect of over 50% in size
Summary of the method: as §5

[16] = qHTS RealTime-Glo MT Cell Viability Assay in HEK293 cells - 24 hour (AID 1224886); further: nearly all actives have a fitted effect of over 50% in size; further: potency means the concentration at half of the fitted maximal effect
Summary of the method: as §2

[17] = qHTS RealTime-Glo MT Cell Viability Assay in HEK293 cells - 8 hour (AID 1224887); further: nearly all actives have a fitted effect of over 50% in size; further: potency means the concentration at half of the fitted maximal effect
Summary of the method: as §3

[18] = qHTS RealTime-Glo MT Cell Viability Assay in HepG2 cells - 0 hour (AID 1224889); further: nearly all actives have a fitted effect of over 50% in size
Summary of the method: as §5

[19] = A CellTox Green Cytotoxicity Assay to monitor cytotoxicity in HepG2 cells - 8 hour (AID 1224890); further: nearly all actives have a fitted effect of over 45% in size; further: potency means the concentration at half of the fitted maximal effect
Summary of the method: as §4

[20] = A CellTox Green Cytotoxicity Assay to monitor cytotoxicity in HEK293 cells - 16 hour (AID 1224888); further: nearly all actives have a fitted effect of over 35% in size; further: potency means the concentration at half of the fitted maximal effect
Summary of the method: as §1
On the % scale 0 is the no-effect control and ±100 the full control effect.

C[C@@H]1CC[C@H]2[C@@H](C)C(=O)O[C@@H]3O[C@@]4(C)CC[C@@H]1[C@]32OO4
inactive: Potency [1] | Potency [2] | Potency [3] | max response [4] -5.45% | Potency [5] | Potency [6] | Potency [7] | Potency [8] | Potency [9] | Potency [10] | Potency [11] | Potency [12] | Potency [13] | Potency [14] | Potency [15] | Potency [16] | Potency [17] | Potency [18] | Potency [19]

CCOc1ccc(C(C)(C)COCc2cccc(Oc3ccccc3)c2)cc1
inactive: Potency [1] | Potency [2] | Potency [3] | max response [4] 11.2% | Potency [5] | Potency [6] | Potency [7] | Potency [8] | Potency [9] | Potency [10] | Potency [11] | Potency [12] | Potency [13] | Potency [14] | Potency [15] | Potency [16] | Potency [17] | Potency [20] | Potency [19]

Cn1sc(Cl)cc1=O
inactive: Potency [1] | Potency [2] | Potency [3] | max response [4] -14% | Potency [5] | Potency [6] | Potency [7] | Potency [8] | Potency [9] | Potency [10] | Potency [11] | Potency [12] | Potency [13] | Potency [14] | Potency [15] | Potency [16] | Potency [17] | Potency [20] | Potency [19]

C=C(C#N)CCC#N
inactive: Potency [1] | Potency [2] | Potency [3] | max response [4] 5.63% | Potency [5] | Potency [6] | Potency [7] | Potency [8] | Potency [9] | Potency [10] | Potency [11] | Potency [12] | Potency [13] | Potency [14] | Potency [15] | Potency [16] | Potency [17] | Potency [20] | Potency [19]

ClCC(Br)CBr (centres undefined)
inactive: Potency [1] | Potency [2] | Potency [3] | max response [4] 14.6% | Potency [5] | Potency [6] | Potency [7] | Potency [8] | Potency [9] | Potency [10] | Potency [11] | Potency [12] | Potency [13] | Potency [14] | Potency [15] | Potency [16] | Potency [17] | Potency [20] | Potency [18] | Potency [19]

CC(=O)[C@H]1CC[C@H]2[C@@H]3CC[C@H]4C[C@](C)(O)CC[C@]4(C)[C@H]3CC[C@]12C
inactive: Potency [1] | Potency [2] | Potency [3] | max response [4] -9.18% | Potency [5] | Potency [6] | Potency [7] | Potency [8] | Potency [9] | Potency [10] | Potency [11] | Potency [12] | Potency [13] | Potency [14] | Potency [15] | Potency [16] | Potency [17] | Potency [20] | Potency [18] | Potency [19]

CC(C)(Cl)[N+](=O)[O-]
inactive: Potency [1] | Potency [2] | Potency [3] | max response [4] 2.49% | Potency [5] | Potency [6] | Potency [7] | Potency [8] | Potency [9] | Potency [10] | Potency [11] | Potency [12] | Potency [13] | Potency [14] | Potency [15] | Potency [16] | Potency [17] | Potency [20] | Potency [19]

CC(=O)C(C)(C)C
inactive: Potency [1] | Potency [2] | Potency [3] | max response [4] 8.72% | Potency [5] | Potency [6] | Potency [7] | Potency [8] | Potency [9] | Potency [10] | Potency [11] | Potency [12] | Potency [13] | Potency [14] | Potency [15] | Potency [16] | Potency [17] | Potency [18] | Potency [19]

Nc1nc(=S)[nH][nH]1
inactive: Potency [1] | Potency [2] | Potency [3] | max response [4] 1.62% | Potency [5] | Potency [6] | Potency [7] | Potency [8] | Potency [9] | Potency [10] | Potency [11] | Potency [12] | Potency [13] | Potency [14] | Potency [15] | Potency [16] | Potency [17] | Potency [20] | Potency [19]

CCCN(CCC)c1c([N+](=O)[O-])cc(S(C)(=O)=O)cc1[N+](=O)[O-]
active: Potency [2] 15.5 µM | Potency [4] 15.5 µM | Potency [16] 13.8 µM | Potency [17] 13.8 µM
inactive: Potency [1] | Potency [3] | Potency [5] | Potency [6] | Potency [7] | Potency [8] | Potency [9] | Potency [10] | Potency [11] | Potency [12] | Potency [13] | Potency [14] | Potency [15] | Potency [20] | Potency [19]

ClCCCCBr
inactive: Potency [1] | Potency [2] | Potency [3] | max response [4] -9.07% | Potency [5] | Potency [6] | Potency [7] | Potency [8] | Potency [9] | Potency [10] | Potency [11] | Potency [12] | Potency [13] | Potency [14] | Potency [15] | Potency [16] | Potency [17] | Potency [18] | Potency [19]

CCC(Cl)CCl (centres undefined)
inactive: Potency [1] | Potency [2] | Potency [3] | max response [4] 2.27% | Potency [5] | Potency [6] | Potency [7] | Potency [8] | Potency [9] | Potency [10] | Potency [11] | Potency [12] | Potency [13] | Potency [14] | Potency [15] | Potency [16] | Potency [17] | Potency [18] | Potency [19]

COc1nn(C(=O)NS(=O)(=O)c2ccccc2OC(F)(F)F)c(=O)n1C
inactive: Potency [2] | Potency [3] | max response [4] 12.6% | Potency [7] | Potency [10] | Potency [15] | Potency [16] | Potency [17]
active: Potency [1] 20 µM | Potency [5] 22.4 µM | Potency [6] 35.5 µM | Potency [8] 39.9 µM | Potency [9] 39.9 µM | Potency [11] 20 µM | Potency [12] 39.9 µM | Potency [13] 39.9 µM | Potency [14] 31.7 µM | Potency [20] 22.4 µM | Potency [19] 39.9 µM

CC1C(=O)C[C@]2(C(C)C)C[C@H]12 (some centres undefined)
inactive: Potency [1] | Potency [2] | Potency [3] | max response [4] 9.37% | Potency [5] | Potency [6] | Potency [7] | Potency [8] | Potency [9] | Potency [10] | Potency [11] | Potency [12] | Potency [13] | Potency [14] | Potency [15] | Potency [16] | Potency [17] | Potency [20] | Potency [18] | Potency [19]
